The whole screen tested about 96,000 compounds, of which about 20,000 (21%) were called active. These entries were drawn from the full list. Unmarked numbers belong to inactive results.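 The calls were made as follows: active = CYP2C19 inhibition above a set limit at 5 µM in the primary screen (cut at about 50% in these data); inactive = the rest.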

Chain of Cytochrome P450 2C19 (Homo sapiens) (P33261 whole entry, looked up): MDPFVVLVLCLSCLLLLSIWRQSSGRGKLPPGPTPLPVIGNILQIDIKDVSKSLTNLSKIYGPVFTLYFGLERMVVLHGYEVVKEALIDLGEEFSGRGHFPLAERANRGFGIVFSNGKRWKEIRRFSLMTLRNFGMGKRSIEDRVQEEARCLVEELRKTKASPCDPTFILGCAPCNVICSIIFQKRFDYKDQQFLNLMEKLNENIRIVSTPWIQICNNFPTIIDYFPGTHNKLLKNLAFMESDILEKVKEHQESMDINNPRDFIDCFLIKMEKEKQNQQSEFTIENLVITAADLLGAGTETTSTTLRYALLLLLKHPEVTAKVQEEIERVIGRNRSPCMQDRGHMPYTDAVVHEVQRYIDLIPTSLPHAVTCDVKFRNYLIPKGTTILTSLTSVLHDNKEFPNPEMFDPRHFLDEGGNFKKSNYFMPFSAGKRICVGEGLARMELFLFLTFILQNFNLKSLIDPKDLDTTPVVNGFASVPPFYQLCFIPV

This experiment addresses Cytochrome P450 2C19 (Homo sapiens) (UniProt P33261). The experiment can be described thus: blockers of cytochrome P450 2C19 activity – biochemical, luminescence, ADME assay, primary screen (AID 778).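 Also: plate controls were negative control wells for no effect and 2.5 mM tranylcypromine positive control for full effect.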 The settings on record: CYP2C19 Supersomes, luciferin-H EGE luminescence, 30 min; at 5 µM; active compounds read high.
On to `CCCc1ccc(-c2c(C)sc(NC(=O)c3ccnn3C)c2C#N)cc1`, for which the inhibition was 23.9%. Turning to `O=C1c2ccccc2C(O)N1Cc1ccccc1Cl` (stereo not given), the inhibition was 80.7% (active). For `COc1cccc(CN2C(=O)CCC2(C)C(=O)NC2CCCCCC2)c1` (stereo not given) the value was 8.6%; for `COc1cc(Cl)c(S(=O)(=O)N2CCN(Cc3ccc4c(c3)OCO4)CC2)cc1Cl`, 36.2%; for `O=C(/C=C/c1ccccc1)c1ccoc1`, 35%. The same measure for `CC(CCO)Nc1nc2c([nH]1)c(=O)n(C)c(=O)n2C` (stereo not given): 0.9%; for `O=C(O)CSCNC(=O)CC12CC3CC(CC(C3)C1)C2`: 11.3%; for `CCOc1ccc(N(CC(=O)OC)S(=O)(=O)c2c(C)noc2C)cc1`: 50.6% (active). Take `CNS(=O)(=O)c1cnccc1N1CCN(c2cccc(C)c2)CC1`: the inhibition is 78.6% (active).

As for `CC(C)CCNC(=O)C1CCCN(S(=O)(=O)c2ccc(F)cc2)C1` (stereo not given), the inhibition is 7.6%.

Take `Cc1cc(-c2ccccc2)nc(N2CCC(C(=O)NC34CC5CC(CC(C5)C3)C4)CC2)n1`: the inhibition is 8.2%. The same measure for `O=C1CC(c2ccccc2)CC(O)=C1C=NCCN1CCOCC1` (stereo not given): 0.2%; for `O=C(Nc1nsc(-c2ccccc2)n1)c1ccncc1`: 93.3% (active). Consider `O=S(=O)(Nc1ccc2nc(-c3ccco3)[nH]c2c1)c1ccccc1`, for which the inhibition was 92.4% (active).

Take `CC(C)C(=O)Nc1cccc(C(=O)Nc2ccc3c(c2)OCO3)c1`: the inhibition was 30.7%.

As to `O=C(O)CCSc1nnc(-c2ccccc2)n1-c1ccccc1`, the inhibition was 1.2%. The same measure for `Cc1cc(NC(=O)Nc2ccccc2)n(-c2ccccc2)n1`: 29.8%; for `CC(C)(C)NC(=O)NC(=O)COC(=O)CCC1CCCCC1`: -4.7%; for `CN1CC(c2ccccc2)C2(COc3ccccc3C2=O)C12C(=O)Nc1ccccc12` (stereo not given): 46.7%. As for `CCCNC(=O)Nc1ccccc1C(=O)Nc1ccc(OC)cc1`, the inhibition was 40.1%. Take `Cc1cnc(NC(=O)CSc2c(Cl)cccc2Cl)s1`: the inhibition is -7.1%. The same measure for `O=C(O)CC(c1ccccc1)n1cnnn1` (stereo not given): -12.4%. `O=P(c1cccs1)(c1cccs1)c1cccs1`: the inhibition was 7.9%.

As to `CCOC(=O)C1CCc2nc3ccccc3c(=O)n21` (stereo not given), the inhibition was 17.8%.

For the compound `O=C(CCS(=O)(=O)c1ccccc1)Nc1nc2c(s1)CCCC2`, the inhibition was 73.9% (active). The same measure for `CCc1nnc(NC(=O)CSc2nnc(COc3ccc(C#N)cc3)n2-c2ccccc2)s1`: 4.5%; for `COCC(=O)Nc1nnc(COc2ccccc2)s1`: -3%. For `N#Cc1c(NC(=O)CCCN2C(=O)c3ccccc3C2=O)oc(-c2ccccc2)c1-c1ccccc1` the value was 24.8%; for `COc1ccc(C(C(=O)NCc2ccccc2)N(Cc2cccs2)C(=O)c2cnccn2)cc1` (stereo not given), 47%. The same measure for `Cn1c(-c2sc3cc(C(F)(F)F)cnc3c2-c2ccccc2)n[nH]c1=S`: 47.3%; for `Cc1cccc(NC(=O)N(Cc2cc3cc(C)cc(C)c3[nH]c2=O)CC2COCCO2)c1` (stereo not given): 76.8% (active); for `O=C(NCC1CCCO1)C(C(=O)c1ccccc1)n1cc(Cl)ccc1=O` (stereo not given): -6.7%. In the case of `CCOc1ccccc1NC(=O)C1CCN(S(=O)(=O)c2c(C)nn(C)c2C)CC1`, the inhibition is 44.7%. For `Cc1ccccc1N1C(=O)C2ON(c3ccccc3)C(c3ccncc3)C2C1=O` (stereo not given) the value was 94.6% (active); for `O=C(Cc1nn[nH]n1)NCCC1=CCCCC1`, -1.9%; for `CN=C1S/C(=C\c2ccc(Sc3ccc(Cl)cc3)o2)C(=O)N1C`, 7.4%.

For `CCn1c(=N)c(S(=O)(=O)c2ccc(F)cc2)cc2c(=O)n3ccccc3nc21`, the inhibition was 69.6% (active). For `Cc1cccc(NC(=O)c2sc3nc4c(c(-c5ccco5)c3c2N)CCC4)c1` the value was 13.8%; for `CSc1ccc(-c2c(C#N)c(N)nc3c2c(C)nn3-c2ccccc2)cc1`, 4.1%; for `CC(=O)OC(C(=O)NCCc1ccccc1)c1cccnc1` (stereo not given), 0%. Take `CCOC(=O)C(=CNc1cccc(C)n1)C(=O)OCC`: the inhibition is 8.8%. The same measure for `O=C(O)Cc1ccc(NC(=O)c2cccs2)cc1`: 1.3%; for `CCCOC(=O)Cc1c(O)c2ccccc2[nH]c1=O`: -12.3%; for `O=c1c2ccccc2nc2n1C1(CCCCC1)Cc1ccccc1-2`: 74.3% (active). `Cc1cccc(CCNS(=O)(=O)c2ccc(S(=O)(=O)NC3CCCC3)cc2)c1`: the inhibition is 67.1% (active). For `CC(=O)c1c(C)n([O-])c2ccccc2[n+]1=O` the value was -0.9%; for `O=C(C(NS(=O)(=O)c1cccc2nsnc12)c1ccccc1)N1CCN(c2ccccn2)CC1` (stereo not given), 35.6%; for `CCN(CC)CCCNC(=O)c1cc(-c2cccc(Cl)c2)on1`, -2.7%.

Consider `CC(C)Cc1nc(N2CCOCC2)c(C#N)c2c1CCC2`, for which the inhibition was 39.8%. In the case of `CS(=O)(=O)c1ccc2nc(NC(=O)C3CCCCC3)sc2c1`, the inhibition is -0.8%. For `Cc1c(NC(=O)c2cc(-c3ccc(Cl)s3)nc3ccccc23)c(=O)n(-c2ccccc2)n1C` the value was 18.3%; for `CCOc1cc(/C=N/n2cnnc2)c(Br)cc1O`, 5.4%; for `COc1ccc(N(Cc2cc3cc(OC)ccc3[nH]c2=O)S(C)(=O)=O)cc1`, 18.7%. The same measure for `O=C(CSc1nc(-c2ccco2)cc(C(F)(F)F)n1)NCc1cccs1`: 8.5%; for `Cc1occc1C(=O)Nc1nnc(-c2ccncc2)s1`: 98.1% (active); for `CC(=O)N1CC2(C)CN(C(C)=O)CC(C)(C1)C2=O`: 79.3% (active). On to `O=P(O)(CP(=O)(c1ccccc1)c1ccccc1)c1ccccc1O`, for which the inhibition was 22.6%. For `Cc1nnc(SCC(=O)Nn2cnnc2)s1` the value was 4%; for `CC(=O)NCCc1ccc(S(=O)(=O)N(C)C2CCS(=O)(=O)C2)cc1` (stereo not given), -2.2%. For `O=S(=O)(c1ccccc1)N(CC(O)CN1CCCCC1)c1ccccc1` (stereo not given), the inhibition was 17.7%.

Consider `CCOc1ccc(NC(=O)N2CC=C(n3c(=O)[nH]c4ccccc43)CC2)cc1`, for which the inhibition is 11.1%. For `c1ccc2[nH]c(NCCN3CCOCC3)nc2c1` the value was 7.5%; for `CCOC(=O)c1c(NC(=O)CSc2nnc(Cc3csc(N)n3)n2C)sc(C)c1C`, 16.5%. For `Cc1ccsc1C(=O)OCC(=O)c1cc(C)n(CC2CCCO2)c1C` (stereo not given) the value was 54.4% (active); for `O=C(CCn1c(=O)[nH]c2ccccc2c1=O)NCCCN1CCN(c2cccc(Cl)c2)CC1`, 13.5%.

In general, inhibition refers to the change of the read-out against control, counted positive when it falls.

These data come from PubChem BioAssay AID778 (Sanford-Burnham Center for Chemical Genomics, 2007).
